Bioassay records (PubChem BioAssay)
Hits are enriched below; roughly 4.9% of the tested compounds scored in any of these assays.
Calb FLC: C. albicans growth modulation with fluconazole. hit rate 0.57% among 300,000. growth inhibition, % (concentration not given with the values). C. albicans CaCi-2 (fluconazole-resistant clinical isolate) + fluconazole, Alamar Blue growth, 48 h. AID 1979;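 active = growth inhibition above about 58% in most replicates, limit read from the data, passing the limit was not always enough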;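 also: all wells also contain fluconazole at 8 µg/ml as a sub-toxic cotreatment; 0% = median of DMSO wells and 100% = median of geldanamycin control wells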
Beta cell apopt: beta cell apoptosis inhibition. protection from apoptosis, % (test concentration not listed). hit rate 0.8% among 300,000. INS-1E cytokine-induced death, ATP luminescence, 48 h; percent of positive-control rescue, neutral wells zero. AID 435005;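 active = Every replicate reaches about 75%, or at least half do and their mean reaches it too, limit read from the data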;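 also: 0% = cytokine-treated negative control wells and 100% = positive control rescue; higher means more ATP so stronger rescue from cytokine killing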
CSC inhib: blocks cancer stem cells; AID 2717; cancer stem cell-like cells viability, luminescence; inhibition, % at 7.5 µM; hit rate 1.1% among 300,000; in the data active = inhibition above about 75%; tested in HMLE shEcad cells
PP5 inh: inhibitors of human protein phosphatase 5 (PP5); AID 1987; purified PP5c, OMFP substrate fluorescence; inhibition, % at 6.7 µM; hit rate 0.18% among 320,000;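 active = inhibition above the campaign's mean inhibition across all tested compounds plus 3 SD, cut at about 9.5% in these data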;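 also: 0% = DMSO only and 100% = 100 µM cantharidin control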
Target sequence (P53041 whole entry, looked up): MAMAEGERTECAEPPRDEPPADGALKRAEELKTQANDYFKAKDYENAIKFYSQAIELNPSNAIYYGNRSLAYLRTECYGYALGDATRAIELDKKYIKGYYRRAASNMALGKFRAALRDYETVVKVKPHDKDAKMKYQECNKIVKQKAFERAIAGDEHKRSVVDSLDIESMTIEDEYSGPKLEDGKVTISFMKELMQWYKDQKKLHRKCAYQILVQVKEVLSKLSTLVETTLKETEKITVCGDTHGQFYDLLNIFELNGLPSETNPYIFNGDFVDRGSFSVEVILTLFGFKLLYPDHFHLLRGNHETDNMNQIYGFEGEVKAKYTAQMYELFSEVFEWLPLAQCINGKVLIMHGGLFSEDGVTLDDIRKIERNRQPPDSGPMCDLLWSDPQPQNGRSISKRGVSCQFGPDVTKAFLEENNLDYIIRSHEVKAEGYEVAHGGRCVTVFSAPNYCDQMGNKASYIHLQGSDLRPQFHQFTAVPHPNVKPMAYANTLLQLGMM
PP1 inh: blocks human PP1-alpha phosphatase, a PP5 counter-screen | purified PP1alpha, OMFP fluorescence | inhibition, % at 6.7 µM | hit rate 0.9% among 320,000;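 active = inhibition above the mean inhibition of all tested compounds plus 3 SD, computed separately for each screening campaign, cut at about 15% in these data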
Mdm2-MdmX inh: human Mdm2/MdmX binding inhibition | inhibition, % at 8 µM | hit rate 3% among 330,000 | O15151+Q00987 | SaOS-2 split-luciferase Mdm2/MdmX complementation, luminescence;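 active = inhibition of at least 50% at 8 µM in the primary screen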
Mdm2 MdmX conf: human Mdm2/MdmX binding inhibition, confirmed; luminescent assay; shares compounds with Mdm2-MdmX inh; hit rate 55% among 10,000; inhibition, % at 8 µM; in the data active = inhibition above about 40%
FLuc counter: counter-screen for Mdm2/MdmX inhibitors: full-length luciferase; inhibition, % at 8 µM; AID 504607; SaOS-2 full-length luciferase counterscreen, luminescence; shares compounds with Mdm2-MdmX inh; hit rate 77% among 6,200;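 active = mean inhibition at 8 µM reaching about 37%, which flags the compound as non-specific, limit read from the data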;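 also: p53-null SaOS-2 cells with luciferase driven by a doxycycline-inducible promoter; compound on cells about two nights before reading with doxycycline added after day one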
* = called active by the depositor.

What do the screens show for `O=C(NCCO)c1c(O)c2cccc3c2n(c1=O)CC3`?
Calb FLC: -2; Beta cell apopt: -1; CSC inhib: -11; PP5 inh: 0; PP1 inh: -1; Mdm2-MdmX inh: -12

How did Cc1cc(C)c(S(=O)(=O)N/N=C/c2ccc([N+](=O)[O-])o2)c(C)c1 do in these assays?
Calb FLC: 7; Beta cell apopt: -6; CSC inhib: -5; Mdm2-MdmX inh: 12

How did Cn1c(C(=O)Nc2ccc3c(c2)OCCO3)cc2sccc21 do in these assays?
Calb FLC: -36; Beta cell apopt: 2; CSC inhib: -5; PP5 inh: 2; PP1 inh: 2; Mdm2-MdmX inh: -142

Results for COc1cc(NC(=O)c2ccc(=O)[nH]n2)cc(OC)c1OC ?
Calb FLC: 2; Beta cell apopt: -3; CSC inhib: -6; PP5 inh: 0; PP1 inh: -3; Mdm2-MdmX inh: 8

What do the screens show for `Cc1cc(NC(=O)c2ccc(C)c(C)c2)no1`?
Calb FLC: 7; CSC inhib: -2; PP5 inh: 3; PP1 inh: -5; Mdm2-MdmX inh: -35

How did CCc1cccc(C)c1NC(=S)NCCc1c(C)[nH]c2ccc(C)cc12 do in these assays?
Calb FLC: -14; Beta cell apopt: 3; CSC inhib: 5; PP5 inh: 2; PP1 inh: 10; Mdm2-MdmX inh: 64*; Mdm2 MdmX conf: 54*; FLuc counter: 41*

How did O=C(NCc1ccco1)/C(=C/c1ccc(F)cc1)NC(=O)c1ccccc1 do in these assays?
Calb FLC: 2; Beta cell apopt: -2; CSC inhib: -10; PP5 inh: -1; PP1 inh: -3; Mdm2-MdmX inh: 17

What do the screens show for `O=C(COc1ccccc1)N1CCN(S(=O)(=O)c2cccc([N+](=O)[O-])c2)CC1`?
Calb FLC: -13; Beta cell apopt: -4; CSC inhib: 5; PP5 inh: 0; PP1 inh: -1; Mdm2-MdmX inh: 3

How did C[C@]12CC[C@H](O)CC1=CCC1C2CC[C@@]2(C)C1CC[C@@H]2NC(=O)[C@@H](N)Cc1ccccc1 (stereo partly drawn) do in these assays?
Beta cell apopt: -1; CSC inhib: -6; Mdm2-MdmX inh: 68*; Mdm2 MdmX conf: 23

What do the screens show for `COc1ccc(N(CC(=O)NCc2ccco2)C(=O)CCC(=O)Nc2ccccn2)cc1`?
Calb FLC: 7; Mdm2-MdmX inh: 1

What do the screens show for `CCOC(=O)c1sc(Nc2nc(C)cc(C)n2)nc1C`?
Calb FLC: 0; Beta cell apopt: 33; CSC inhib: 50; PP5 inh: -1; PP1 inh: 3; Mdm2-MdmX inh: 57*; Mdm2 MdmX conf: 60*; FLuc counter: 57*

How did COc1ccc(C(C(=O)NC2CCCC2)N(C(=O)c2snc(-c3ccc(F)cc3)c2N)c2cccc(F)c2)cc1 (stereo not drawn) do in these assays?
Calb FLC: 32; Beta cell apopt: 7; CSC inhib: 21; PP5 inh: 4; PP1 inh: -6; Mdm2-MdmX inh: 62*; Mdm2 MdmX conf: 7

How did CCOC(=O)CON1C(=O)C(=O)N(OCC(=O)OCC)C2CCCCC21 (stereo not drawn) do in these assays?
Calb FLC: -12; Beta cell apopt: -2; PP5 inh: -2; PP1 inh: 2; Mdm2-MdmX inh: -1

Results for O=C(Nc1ccc(-c2csc(Nc3cccc(C(F)(F)F)c3)n2)cc1)c1cc([N+](=O)[O-])cc(C(F)(F)F)c1 ?
Calb FLC: -1; Beta cell apopt: 111*; CSC inhib: 88*; PP5 inh: 1; PP1 inh: -1; Mdm2-MdmX inh: 68*; Mdm2 MdmX conf: 7

Results for COc1ccc(C2c3ccc4ccccc4c3Oc3ncn(CCO)c(=N)c32)cc1 (stereo not drawn) ?
Calb FLC: 27; Beta cell apopt: 3; CSC inhib: 35; PP5 inh: 5; PP1 inh: 0; Mdm2-MdmX inh: 97*; Mdm2 MdmX conf: 51*; FLuc counter: 76*

Results for Cc1ccc(C)c(NC(=O)c2nc(-c3ccccc3)n(-c3ccccc3)n2)c1 ?
Calb FLC: 10; Beta cell apopt: 5; CSC inhib: -8; PP5 inh: 6; PP1 inh: -1; Mdm2-MdmX inh: 38

Results for COc1ccc(Cl)cc1C(Nc1cccnc1)c1ccc2cccnc2c1O (stereo not drawn) ?
Calb FLC: 102*; CSC inhib: 3; PP5 inh: -1; PP1 inh: 17*; Mdm2-MdmX inh: 67*; Mdm2 MdmX conf: 63*; FLuc counter: 44*

Results for COc1ccc(NS(=O)(=O)c2cc([N+](=O)[O-])ccc2N/N=C\c2c(C)[nH]c3ccccc23)cc1 ?
Calb FLC: 2; Beta cell apopt: 16; CSC inhib: -1; PP5 inh: 3; PP1 inh: 2; Mdm2-MdmX inh: 77*; Mdm2 MdmX conf: 6

What do the screens show for `COc1ccc(C(=O)O/N=C(\N)c2ccc(Br)cc2)cc1`?
Calb FLC: -1; Beta cell apopt: -10; CSC inhib: 14; PP5 inh: 2; PP1 inh: 8; Mdm2-MdmX inh: 96*; Mdm2 MdmX conf: 36; FLuc counter: 158*

How did CCc1cccc2c1NC(=O)C21N2CCCC2C(C(=O)c2ccc3ccccc3c2)C12C(=O)Nc1ccccc12 (stereo not drawn) do in these assays?
Calb FLC: -8; Beta cell apopt: 10; CSC inhib: 50; PP5 inh: 4; PP1 inh: 6; Mdm2-MdmX inh: 32

What do the screens show for `O=C(Nc1ccc(-c2noc(CCc3ccccc3)n2)cc1)c1cccnc1`?
Calb FLC: -7; CSC inhib: 29; PP5 inh: 5; PP1 inh: 0; Mdm2-MdmX inh: 21

How did COc1cccc(N2CCN(S(=O)(=O)c3ccc(-c4cnc(C5CC5)o4)cc3)CC2)c1 do in these assays?
Calb FLC: 2; Beta cell apopt: 12; CSC inhib: -4; PP5 inh: 2; PP1 inh: -3; Mdm2-MdmX inh: 79*; Mdm2 MdmX conf: 10

Results for Cc1ccn2c(NC3CCCC3)c(-c3ccccn3)nc2c1 ?
Calb FLC: -24; Beta cell apopt: 16; CSC inhib: 62; PP5 inh: 1; PP1 inh: 14; Mdm2-MdmX inh: 74*; Mdm2 MdmX conf: 43*; FLuc counter: 43*

What do the screens show for `Cc1ccc2nc(COC(=O)c3ccc(Cl)nc3)cc(=O)n2c1`?
Beta cell apopt: -3; CSC inhib: 0; Mdm2-MdmX inh: -17

How did COc1ccccc1N1CCN(Cc2c[nH]c3ccccc23)CC1 do in these assays?
Calb FLC: -6; CSC inhib: 5; PP5 inh: 0; PP1 inh: -5; Mdm2-MdmX inh: 11
